# Test results: PubChem BioAssay (EPA / NIEHS)
# Records with an inconclusive call do not appear. Activity calls are given as the source filed them. The calls were made as follows: active = hit-call score of the fitted dose curve at least 0.9, where 1 is the maximum; inconclusive = response in the unintended direction; inactive = score below 0.9.
# Tests used:
# [1] = biological target: sheep Cyclooxygenase-1 (Cox1), PTGS1 (gene 443551) (UniProt P05979); assay: NVS_ENZ_oCOX1: NovaScreen (NVS) Enzymatic Assay for sheep Cyclooxygenase-1 (Cox1) (AID 2283239);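 also: actives reduce cyclooxygenase activity so potencies are for inhibitors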
# Method in brief: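 Absorbance read-out of cyclooxygenase activity in a cell-free preparation from sheep seminal vesicles, taken 0.66 hour after dosing. Initial testing was in duplicate at 25 uM, and confirmatory testing was run in concentration series.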
# [2] = system: rat Monoamine Oxidase, MAO-A, Central (MAOAC), gene 29253; assay: NVS_ENZ_rMAOAC: NovaScreen (NVS) Enzymatic Assay for rat Monoamine Oxidase, MAO-A, Central (MAOAC) (AID 2283243);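 also: potency refers to inhibition seen as signal drop below DMSO baseline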
# Description: (§1) NVS_ENZ_rMAOAC is a biochemical, single-readout assay that uses extracted gene-proteins from Rat brain in a tissue-based cell-free assay. Measurements were taken 1.5 hours after chemical dosing in a 96-well plate.NVS_ENZ_rMAOAC is one of one assay component(s) measured or calculated from the NVS_ENZ_rMAOAC assay. It is designed to make measurements of enzyme activity, a form of enzyme reporter, as detected with scintillation counting signals by Lysate-based radiodetection technology.Data from the assay component NVS_ENZ_rMAOAC was analyzed into 1 assay endpoint. This assay endpoint, NVS_ENZ_rMAOAC, was analyzed in the positive analysis fitting direction relative to DMSO as the negative control and baseline of activity. Using a type of enzyme reporter, loss-of-signal activity can be used to understand changes in the enzymatic activity as they relate to the gene Maoa. Furthermore, this assay endpoint can be referred to as a primary readout, because this assay has produced multiple assay endpoints where this one serves a enzymatic activity function. To generalize the intended target to other relatable targets, this assay endpoint is annotated to the oxidoreductase intended target family, where the subfamily is monoamine oxidase.
# Binding assays used specific radioligands (tritiated, iodinated) with non-radioactive competitive displacement ligands in agonist or antagonist protocols (as indicated) and various reference compounds and inhibitors to titrate specific binding to receptors and transporters. Most enzyme assays (CYPs, kinases, phosphatases, proteases, HDACs) used recombinant protein and specific substrates (fluorescence mostly, some colorimetric and radioactive) and inhibitors, followed by a biochemical separation of substrate and product. All assays for the biochemical HTS were initially run in duplicate at a single concentration (10 uM for CYP450 assays and 25 uM for all others). […] Each assay was run with positive and negative controls, and concurrent controls on every plate. The follow-up (secondary) screen tested active chemical-pairs in concentration series, as well as a few additional assays not tested in the primary screen, some selected negative inactives, and several cases re-run in the concentration series for confirmatory purposes.
# [3] = biological target: rat Monoamine Oxidase, MAO-B, Central (MAOBC), Maob (gene 25750) (UniProt P19643); assay: NVS_ENZ_rMAOBC: NovaScreen (NVS) Enzymatic Assay for rat Monoamine Oxidase, MAO-B, Central (MAOBC) (AID 2283238)
# Method in brief: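 Rat brain tissue extract served as the cell-free MAO-B source; enzyme activity was read by scintillation counting 1.17 hours after compound addition. Loss of signal versus DMSO baseline was fitted; primary single-concentration screen at 25 uM, follow-up concentration-response up to 50 uM.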
# [4] = system: guinea pig Leukotriene B4 Receptor (LTB4), gene 100379538; assay: NVS_GPCR_gLTB4: NovaScreen (NVS) G Protein-Coupled Receptor Assay for guinea pig Leukotriene B4 Receptor (LTB4) (AID 2283247)
# Method in brief: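 Radioligand displacement on guinea pig spleen membranes, filter-based scintillation counting 2 h after dosing. Primary duplicate single point at 25 uM; hits over threshold (e.g. 30% inhibition) run in concentration-response up to 50 uM, DMSO baseline.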
# [5] = system: bovine Histamine 1 Receptor (H1), gene 281231; assay: NVS_GPCR_bH1: NovaScreen (NVS) G Protein-Coupled Receptor Assay for bovine Histamine 1 Receptor (H1) (AID 2283246)
# Description: NVS_GPCR_bH1 is a biochemical, single-readout assay that uses extracted gene-proteins from Bovine cerebellar membranes in a tissue-based cell-free assay. Measurements were taken 1 hour after chemical dosing in a 48-well plate.NVS_GPCR_bH1 is one of one assay component(s) measured or calculated from the NVS_GPCR_bH1 assay. It is designed to make measurements of radioligand binding, a form of binding reporter, as detected with scintillation counting signals by Filter-based radiodetection technology.Data from the assay component NVS_GPCR_bH1 was analyzed into 1 assay endpoint. This assay endpoint, NVS_GPCR_bH1, was analyzed in the positive analysis fitting direction relative to DMSO as the negative control and baseline of activity. […] Furthermore, this assay endpoint can be referred to as a primary readout, because the performed assay has only produced 1 assay endpoint. […]
# (§2) Binding assays used specific radioligands (tritiated, iodinated) with non-radioactive competitive displacement ligands in agonist or antagonist protocols (as indicated) and various reference compounds and inhibitors to titrate specific binding to receptors and transporters. Most enzyme assays (CYPs, kinases, phosphatases, proteases, HDACs) used recombinant protein and specific substrates (fluorescence mostly, some colorimetric and radioactive) and inhibitors, followed by a biochemical separation of substrate and product. […]
# [6] = biological target: rat Monoamine Oxidase, MAO-B, Peripheral (MAOBP), Maob (gene 25750) (UniProt P19643); assay: NVS_ENZ_rMAOBP: NovaScreen (NVS) Enzymatic Assay for rat Monoamine Oxidase, MAO-B, Peripheral (MAOBP) (AID 2283242)
# Description: as §1, with “NVS_ENZ_rMAOBP” for “NVS_ENZ_rMAOAC”, “1.17” for “1.5”, “plate.NVS_ENZ_rMAOBP” for “plate.NVS_ENZ_rMAOAC”, “NVS_ENZ_rMAOBP,” for “NVS_ENZ_rMAOAC,”, “Maob.” for “Maoa.”
# (§3) Binding assays used specific radioligands (tritiated, iodinated) with non-radioactive competitive displacement ligands in agonist or antagonist protocols (as indicated) and various reference compounds and inhibitors to titrate specific binding to receptors and transporters. Most enzyme assays (CYPs, kinases, phosphatases, proteases, HDACs) used recombinant protein and specific substrates (fluorescence mostly, some colorimetric and radioactive) and inhibitors, followed by a biochemical separation of substrate and product. All assays for the biochemical HTS were initially run in duplicate at a single concentration (10 uM for CYP450 assays and 25 uM for all others). Assay-chemical combinations meeting a pre-defined threshold (e.g., 30% inhibition and other criteria defined below) were then run in singleton concentration-response format with maximum concentration of 20 uM for CYPs and 50 uM for all others. Each assay was run with positive and negative controls, and concurrent controls on every plate. The follow-up (secondary) screen tested active chemical-pairs in concentration series, as well as a few additional assays not tested in the primary screen, some selected negative inactives, and several cases re-run in the concentration series for confirmatory purposes.
# [7] = biological target: bovine Dopamine Receptor (DR), Non-selective Binding, DRD1 (gene 281125) (UniProt Q95136); assay: NVS_GPCR_bDR_NonSelective: NovaScreen (NVS) G Protein-Coupled Receptor Assay for bovine Dopamine Receptor (DR), Non-selective Binding (AID 2283241)
# Method in brief: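 Bovine striatal membranes; radioligand displacement read by filtration and scintillation counting 1 h after dosing, loss of signal vs DMSO. Screened in duplicate at 25 uM, then concentration-response for hits.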
# [8] = system: bovine Angiotensin II Receptor Type 2 (AT2), gene 407157; assay: NVS_GPCR_bAT2: NovaScreen (NVS) G Protein-Coupled Receptor Assay for bovine Angiotensin II Receptor Type 2 (AT2) (AID 2283240)
# Description: (§4) NVS_GPCR_bAT2 is a biochemical, single-readout assay that uses extracted gene-proteins from Bovine cerebellar membranes in a tissue-based cell-free assay. Measurements were taken 1 hour after chemical dosing in a 96-well plate.NVS_GPCR_bAT2 is one of one assay component(s) measured or calculated from the NVS_GPCR_bAT2 assay. It is designed to make measurements of radioligand binding, a form of binding reporter, as detected with scintillation counting signals by Filter-based radiodetection technology.Data from the assay component NVS_GPCR_bAT2 was analyzed into 1 assay endpoint. This assay endpoint, NVS_GPCR_bAT2, was analyzed in the positive analysis fitting direction relative to DMSO as the negative control and baseline of activity. Using a type of binding reporter, loss-of-signal activity can be used to understand changes in the binding as they relate to the gene AGTR2. Furthermore, this assay endpoint can be referred to as a primary readout, because the performed assay has only produced 1 assay endpoint. To generalize the intended target to other relatable targets, this assay endpoint is annotated to the gpcr intended target family, where the subfamily is rhodopsin-like receptor.
# as §2, with “product. All assays for the biochemical HTS were initially run in duplicate at a single concentration (10 uM for CYP450 assays and 25 uM for all others).” for “product.”
# [9] = biological target: Adenosine receptor A1 (Bos taurus) (UniProt P28190); assay: NVS_GPCR_bAdoR_NonSelective: NovaScreen (NVS) G Protein-Coupled Receptor Assay for bovine Adenosine Receptor (AdoR), Non-selective Binding (AID 2283244)
# Description: as §4, with “NVS_GPCR_bAdoR_NonSelective” for “NVS_GPCR_bAT2”, “striatal” for “cerebellar”, “plate.NVS_GPCR_bAdoR_NonSelective” for “plate.NVS_GPCR_bAT2”, “NVS_GPCR_bAdoR_NonSelective,” for “NVS_GPCR_bAT2,”, “ADORA1.” for “AGTR2.”
# as §3
# [10] = NVS_GPCR_bNPY_NonSelective: NovaScreen (NVS) G Protein-Coupled Receptor Assay for bovine Neuropeptide Y (NPY) Receptor, Non-selective Binding (AID 2283245)
# Method in brief: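 Bovine hippocampal membranes incubated 1 hour with radioligand and test chemical. Bound ligand measured by filter-based scintillation counting. Single-concentration screen at 25 uM in duplicate, then concentration-response up to 50 uM.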
# Chain of Adenosine receptor A1 (Bos taurus) (P28190 whole entry, looked up): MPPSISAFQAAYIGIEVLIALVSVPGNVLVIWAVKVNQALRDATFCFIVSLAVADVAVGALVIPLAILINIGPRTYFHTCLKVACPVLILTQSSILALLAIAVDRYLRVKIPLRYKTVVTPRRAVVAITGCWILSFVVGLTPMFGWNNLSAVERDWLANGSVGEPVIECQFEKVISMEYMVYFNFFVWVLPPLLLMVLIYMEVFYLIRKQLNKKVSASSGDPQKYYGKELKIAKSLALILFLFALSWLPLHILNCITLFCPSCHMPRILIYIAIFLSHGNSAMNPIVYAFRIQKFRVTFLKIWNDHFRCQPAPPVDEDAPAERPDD
# Chain of bovine Dopamine Receptor (DR), Non-selective Binding, DRD1 (gene 281125) (Q95136 whole entry, looked up): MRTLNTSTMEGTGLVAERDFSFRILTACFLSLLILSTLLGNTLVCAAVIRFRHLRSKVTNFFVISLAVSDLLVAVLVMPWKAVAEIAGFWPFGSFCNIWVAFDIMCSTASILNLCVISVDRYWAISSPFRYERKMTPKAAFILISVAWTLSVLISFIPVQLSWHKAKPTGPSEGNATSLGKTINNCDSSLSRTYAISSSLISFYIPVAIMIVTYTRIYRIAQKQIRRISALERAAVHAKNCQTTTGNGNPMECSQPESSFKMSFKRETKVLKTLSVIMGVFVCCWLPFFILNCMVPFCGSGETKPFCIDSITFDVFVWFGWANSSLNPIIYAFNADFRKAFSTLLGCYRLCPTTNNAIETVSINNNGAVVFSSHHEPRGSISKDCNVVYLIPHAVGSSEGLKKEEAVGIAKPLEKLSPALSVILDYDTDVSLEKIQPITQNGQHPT
# Chain of sheep Cyclooxygenase-1 (Cox1), PTGS1 (gene 443551) (P05979 whole entry, looked up): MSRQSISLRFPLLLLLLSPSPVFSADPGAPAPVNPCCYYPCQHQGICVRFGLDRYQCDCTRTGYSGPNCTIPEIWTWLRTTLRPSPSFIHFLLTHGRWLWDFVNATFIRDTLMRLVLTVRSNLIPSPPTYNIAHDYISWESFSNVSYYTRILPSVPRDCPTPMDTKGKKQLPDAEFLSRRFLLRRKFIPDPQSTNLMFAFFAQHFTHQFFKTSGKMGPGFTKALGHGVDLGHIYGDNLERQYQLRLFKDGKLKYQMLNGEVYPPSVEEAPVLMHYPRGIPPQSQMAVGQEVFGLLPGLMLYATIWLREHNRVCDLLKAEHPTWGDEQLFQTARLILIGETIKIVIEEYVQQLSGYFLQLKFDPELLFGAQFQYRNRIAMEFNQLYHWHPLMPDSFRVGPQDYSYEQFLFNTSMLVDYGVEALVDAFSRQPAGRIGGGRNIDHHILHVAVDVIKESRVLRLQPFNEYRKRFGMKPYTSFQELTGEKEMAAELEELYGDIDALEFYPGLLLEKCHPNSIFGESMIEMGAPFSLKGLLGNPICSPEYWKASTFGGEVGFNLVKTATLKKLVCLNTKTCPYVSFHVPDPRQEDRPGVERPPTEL
# Chain of rat Monoamine Oxidase, MAO-B, Central (MAOBC), Maob (gene 25750) (P19643 whole entry, looked up): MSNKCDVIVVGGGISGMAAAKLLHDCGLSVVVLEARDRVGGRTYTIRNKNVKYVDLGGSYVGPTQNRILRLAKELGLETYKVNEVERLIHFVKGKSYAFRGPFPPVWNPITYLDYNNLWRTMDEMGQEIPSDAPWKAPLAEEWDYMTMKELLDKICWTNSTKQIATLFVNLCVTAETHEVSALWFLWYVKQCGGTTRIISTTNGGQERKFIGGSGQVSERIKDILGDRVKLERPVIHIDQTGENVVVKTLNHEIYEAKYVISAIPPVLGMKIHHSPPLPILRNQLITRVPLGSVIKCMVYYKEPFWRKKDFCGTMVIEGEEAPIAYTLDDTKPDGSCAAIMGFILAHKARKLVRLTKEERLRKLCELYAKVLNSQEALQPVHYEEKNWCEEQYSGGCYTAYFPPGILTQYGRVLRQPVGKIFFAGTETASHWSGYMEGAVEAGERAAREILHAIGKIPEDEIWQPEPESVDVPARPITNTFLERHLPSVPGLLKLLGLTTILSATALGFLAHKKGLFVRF
# Chain of rat Monoamine Oxidase, MAO-B, Peripheral (MAOBP), Maob (gene 25750) (P19643 whole entry, looked up): as above
smiles,measurement,setting,value
Nc1cccc2ccccc12,AC50,[1],13.6 µM (active)
same,AC50,[2],25 µM (active)
CCOC(=O)Nc1cccc(OC(=O)Nc2ccccc2)c1,AC50,[1],8.56 µM (active)
same,AC50,[2],5.76 µM (active)
Oc1cccc2cccnc12,outcome,[3],inactive
O=C(O)C(F)(F)C(F)(F)C(F)(F)C(F)(F)C(F)(F)C(F)(F)F,AC50,[4],17.3 µM (active)
O=S(=O)(c1ccc(Cl)cc1)c1ccc(Cl)cc1,outcome,[2],inactive
C[C@@H]1C[C@@H]([C@H](O)CC2CC(=O)NC(=O)C2)C(=O)[C@@H](C)C1,outcome,[5],inactive
C[C@]12CCC(=O)C[C@@H]1CC[C@@H]1[C@@H]2CC[C@]2(C)[C@@H](O)CC[C@@H]12,outcome,[6],inactive
CCN1CCC2(CC1)COc1cc3c(cc12)N(C(=O)c1ccc(-c2ccc(-c4nnc(C)o4)cc2C)cc1)CC3,outcome,[3],inactive
same,AC50,[1],4.68 µM (active)
same,AC50,[7],9.79 µM (active)
same,AC50,[6],19.5 µM (active)
same,AC50,[2],23.4 µM (active)
CC(=O)[O][Hg][c]1ccccc1,AC50,[3],25 µM (active)
same,AC50,[8],37.4 µM (active)
same,AC50,[9],25 µM (active)
same,AC50,[10],4.57 µM (active)
same,AC50,[4],3.45 µM (active)
Nc1ccc(-c2ccc(N)c(Cl)c2)cc1Cl,AC50,[1],1.64 µM (active)
COc1cc(-c2ccc(N)c(OC)c2)ccc1N,outcome,[9],inactive
CC(=O)C(Cl)C(=O)N(C)C (stereo not given),outcome,[1],inactive
COc1cc(OC)nc(NC(=O)NS(=O)(=O)c2ncccc2C(=O)N(C)C)n1,AC50,[1],7.06 µM (active)
Cn1sc(Cl)cc1=O,outcome,[9],inactive
C=C(C)C(=O)[O][Sn]([CH2]CCC)([CH2]CCC)[CH2]CCC,AC50,[8],25 µM (active)
same,AC50,[7],10.6 µM (active)
same,AC50,[10],2.56 µM (active)
same,AC50,[4],6.14 µM (active)
OCc1ccco1,AC50,[1],6.01 µM (active)
CCOC(=O)/C=C(C)/C=C/C[C@@H](C)CCCC(C)C,AC50,[1],31.3 µM (active)
O=[N+]([O-])c1ccc2c3c(cccc13)CC2,AC50,[1],18.9 µM (active)
same,AC50,[2],6.28 µM (active)
O=C(Nc1ccc2[nH]ccc2c1)c1cc2cc(F)ccc2n1Cc1cccc(F)c1,outcome,[8],inactive
CCC(=O)C(CC(C)N(C)C)(c1ccccc1)c1ccccc1 (stereo not given),AC50,[3],2.99 µM (active)
same,AC50,[7],6.89 µM (active)
same,AC50,[6],4.1 µM (active)
CCCCCCCCCl,AC50,[1],0.0723 µM (active)
O=C(O)C(F)(F)C(F)(F)C(F)(F)C(F)(F)C(F)(F)C(F)(F)C(F)(F)C(F)(F)C(F)(F)C(F)(F)F,outcome,[1],inactive
same,outcome,[9],inactive
same,AC50,[4],5.1 µM (active)
Clc1ccc(C2(Cn3cncn3)CC(Br)CO2)c(Cl)c1 (stereo not given),outcome,[1],inactive
ClCCBr,outcome,[1],inactive
CC(C)(C)c1cc(O)ccc1O,AC50,[1],11 µM (active)
same,outcome,[9],inactive
Oc1ccc(-c2ccccc2)cc1,outcome,[1],inactive
same,AC50,[2],13.8 µM (active)
COC(=O)Cc1ccccc1,outcome,[1],inactive
N#CCc1ccc(Cl)cc1,AC50,[2],25 µM (active)
ClC(Cl)=C(Cl)C(Cl)=C(Cl)Cl,outcome,[1],inactive
Cl/C=C\C[N+]12CN3CN(CN(C3)C1)C2,AC50,[1],5.46 µM (active)
COc1ccc(OC)c(C=O)c1,AC50,[2],17.3 µM (active)
CN(C)N=O,outcome,[4],inactive
CC12CC1(C)C(=O)N(c1cc(Cl)cc(Cl)c1)C2=O (stereo not given),outcome,[1],inactive
same,outcome,[6],inactive
CC(C)(OO)c1ccccc1,AC50,[1],2.76 µM (active)
